From PubChem BioAssay (EPA / NIEHS) come the findings set out here.

Calls of active or inactive are those of the source. How the source made its calls: active means hit-call score of the fitted dose curve at least 0.9, where 1 is the maximum; inactive means score below 0.9.

Read-out in the first assay: Glutathione S-Transferase (GSTA2), GSTA2 (gene 2939)
Briefly: LTEA_HepaRG_GSTA2: Life Technologies and Expression Analysis (LTEA) Assay for Glutathione S-Transferase (GSTA2) using HepaRG (AID 2283497). Particulars: mRNA level, 48 h; actives raise or lower the signal. Summed up: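 GSTA2 transcript levels came from Fluidigm TaqMan qRT-PCR normalized to three housekeeping genes, fitted in both directions against DMSO. HepaRG cultures received chemicals for 48 h in serum-free induction medium (0.5% DMSO), 8 half-log concentrations up to 100 uM, duplicate.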
For `O=C(O)Cc1cc(I)c(Oc2cc(I)c(O)c(I)c2)c(I)c1`, the AC50 was 56.7 µM (active). Consider `CC(=O)CC(C)(C)O`, for which the call was inactive.

For `CCN(CC)CCNc1ccc(CNC=O)c2sc3ccc(OC)cc3c(=O)c12`, the AC50 is 81.8 µM (active). As for `OC1CCC(C2CCCCC2)CC1` (centres undefined), the molecule was called inactive.

For `O=c1c(-c2ccc(O)cc2)coc2cc(O)ccc12`, the call was inactive. On the same count and under the same terms, then `CN(C)C=O`, with “inactive”. Turning to `NC(=O)N(O)[C@@H]1C=C[C@H](Oc2cccc(Oc3ccc(F)cc3)c2)C1`, the AC50 is 51 µM (active). As for `CC[C@H](C)[C@@H](C(=O)O)n1sc2ccccc2c1=O`, the molecule was called inactive.

Read-out in the next assay: Glutamate-cysteine ligase catalytic (GCLC), GCLC (gene 2729)
As to the kind of experiment: LTEA_HepaRG_GCLC: Life Technologies and Expression Analysis (LTEA) Assay for Glutamate-cysteine ligase catalytic (GCLC) using HepaRG (AID 2283498). The settings on record: mRNA level, 48 h; actives raise or lower the signal. The essentials:
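Expression by TaqMan qRT-PCR, normalized to three housekeeping genes (ACTB, GAPDH, POLR2A), with up- or down-regulation fitted against DMSO. HepaRG cells dosed in duplicate for 48 h with 8 half-log concentrations up to 100 uM, vehicle 0.5% DMSO.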
For the molecule `CC(C)(C)c1cc(C(C)(C)C)c(O)c(C(C)(C)C)c1`, the call was inactive. Take `Cc1cc(C)c(O)c(C)c1`: the molecule was called inactive. For the molecule `CCCCC(CC)COC(=O)CCCCC(=O)OCc1ccccc1` (centres undefined), the outcome was inactive. In the case of `c1ccc2c(c1)ccc1ccccc12`, the result was inactive.

For `CCCCCCCCOC(=O)CCCCCCCCC(=O)OCCCCCCCC`, the result was inactive. On the same count and under the same terms, for `CC(C)(C)c1ccc(O)c(C(C)(C)C)c1` the value was “inactive”; for `O=C(OCCOCCOC(=O)c1ccccc1)c1ccccc1`, “inactive”. As for `CCCOc1sc(C(=O)N2CCC(c3cc(CN)ccc3F)CC2)c(C)c1Br`, the call was inactive. `CCc1nn(C2CCCCC2)c2cc(C3(C#N)CCC(C(=O)O)CC3)ccc12` (centres undefined): the AC50 was 83.6 µM (active). On to `COCC(C)OCC(C)O` (centres undefined), for which the call was inactive. Turning to `CC(C)(C)CC(C)(C)c1ccc(O)c(-n2nc3ccccc3n2)c1`, the outcome was inactive.

Regarding `CC(O)CO` (centres undefined), the molecule was classed as inactive. On to `COc1ccc([N+](=O)[O-])cc1N`, for which the outcome was inactive.

Consider `CCCCCCCCCCCCN1CCCC1=O`, for which the result was inactive.

Consider `OCCC(F)(F)C(F)(F)C(F)(F)C(F)(F)C(F)(F)C(F)(F)F`, for which the result was inactive. As to `CCCCCCCCCCCCc1ccccc1S(=O)(=O)O`, the outcome was inactive. As for `OCCC(F)(F)C(F)(F)C(F)(F)C(F)(F)C(F)(F)C(F)(F)C(F)(F)C(F)(F)F`, the outcome was inactive. As to `CCCCOCCO`, the molecule was called inactive. Turning to `CCCCCCCCCCCCCCCS(=O)(=O)Oc1ccccc1`, the call was inactive. As to `CC(C)(C)c1cccc(C(C)(C)C)c1O`, the result was inactive.

For `CCC(=C(c1ccc(O)cc1)c1ccc(OCCN(C)C)cc1)c1ccccc1`, the result was inactive. In the case of `CC(C)CCCCCCOC(=O)CCCCC(=O)OCCCCCCC(C)C`, the molecule was classed as inactive. As to `CN1CCN(c2ccccc2/C=C2\SCCN(c3ccc(Cl)c(Cl)c3)C2=O)CC1`, the molecule was classed as inactive. For `O=C(O)Cc1cc(I)c(Oc2cc(I)c(O)c(I)c2)c(I)c1`, the AC50 was 57.9 µM (active). As for `CC(=O)CC(C)(C)O`, the result was inactive.

With `CCN(CC)CCNc1ccc(CNC=O)c2sc3ccc(OC)cc3c(=O)c12`, the AC50 is 50 µM (active). Take `OC1CCC(C2CCCCC2)CC1` (centres undefined): the molecule was classed as inactive.

With `O=c1c(-c2ccc(O)cc2)coc2cc(O)ccc12`, the molecule was classed as inactive. For `CN(C)C=O`, the molecule was classed as inactive. `NC(=O)N(O)[C@@H]1C=C[C@H](Oc2cccc(Oc3ccc(F)cc3)c2)C1`: the molecule was called inactive. As to `CC[C@H](C)[C@@H](C(=O)O)n1sc2ccccc2c1=O`, the call was inactive.
